Mdm2 MdmX PPI = disrupts the human Mdm2-MdmX interaction; 330,000 tested, 3% active; inhibition, % at 8 µM; SaOS-2 split-luciferase Mdm2/MdmX complementation, luminescence; AID 485346;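 active = inhibition of at least 50% at 8 µM in the primary screen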
aSyn 5UTR inh = 5' untranslated region of α-synuclein, MLPCN primary screen | 300,000 tested, 0.82% active | alpha-synuclein 5'UTR reporter, inhibitor activity | inhibition, % (tested at 7.5 µM); in the data active = inhibition above about 60%;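 note: H4 neuroglioblastoma cells stably carrying SNCA 5'UTR luciferase fusion; 0% = DMSO wells and 100% = positive control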
Gli-Sufu block = antagonists of Gli-Sufu signaling. Sufu-KO-LIGHT fibroblasts, Gli luciferase reporter luminescence. inhibition, % at 5 µM. AID 588413. 340,000 tested, 0.74% active;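 active = inhibition above about 55%, limit read from the data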;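 note: 0% = DMSO-treated cells and 100% = wells with medium but no cells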
CSC inhib = cancer stem cell inhibition; cancer stem cell-like cells viability, luminescence; inhibition, % at 7.5 µM; 300,000 tested, 1.1% active; in the data active = inhibition above about 75%; tested in HMLE shEcad cells
697 NFkB inh = lowers PMA/ionomycin-induced NF-kB signal in 697 B cells; 697 B-cell NF-kB luciferase reporter, 16 h; inhibition, % at 4 µM; 330,000 tested, 0.33% active; in the data active = inhibition above about 35%
Jurkat NFkB inh = inhibitors of the PMA/ionomycin-induced NF-kB reporter in Jurkat cells | inhibition, % at 4 µM | PMA/ionomycin-induced NF-kB luciferase reporter, luminescence | 330,000 tested, 0.53% active; in the data active = inhibition above about 50%
Jurkat NFkB conf = inhibitors of the PMA/ionomycin-induced NF-kB reporter in Jurkat cells, retest | inhibition, % at 4 µM | Jurkat NF-kB luciferase, 16 h | shares compounds with Jurkat NFkB inh | 2,700 tested, 27% active;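 active = inhibition reaching about 45% at 4 µM in either replicate, limit read from the data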;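 note: plate controls were PMA/ionomycin stimulated DMSO wells for no effect and unstimulated DMSO wells for full effect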
697 NFkB conf = inhibitors of the PMA/ionomycin-induced NF-kB reporter in 697 B cells, retest; shares compounds with 697 NFkB inh; 697 B-cell NF-kB luciferase, 16 h; inhibition, % at 4 µM; 2,000 tested, 35% active; AID 449746; in the data active = inhibition mostly above about 28%, no sharp cut-off; inactive = mostly below about 22%
Mdm2 MdmX conf = human Mdm2/MdmX binding inhibition, confirmed | shares compounds with Mdm2 MdmX PPI | luminescent assay | inhibition, % at 8 µM | 10,000 tested, 55% active | AID 489028; in the data active = inhibition above about 40%
FLuc counter = inhibits full-length luciferase, flagging false Mdm2/MdmX hits; inhibition, % at 8 µM; shares compounds with Mdm2 MdmX PPI; SaOS-2 full-length luciferase counterscreen, luminescence; AID 504607; 6,200 tested, 77% active;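 active = mean inhibition at 8 µM reaching about 37%, which flags the compound as non-specific, limit read from the data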;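 note: p53-null SaOS-2 cells with luciferase driven by a doxycycline-inducible promoter; compound on cells about two nights before reading with doxycycline added after day one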
* = called active by the depositor; i = inactive; x = not tested or not shown. Shown are actives, neighbours in structure and some others; about 4.5% of the full set was active somewhere.

SMILES | Mdm2 MdmX PPI | aSyn 5UTR inh | Gli-Sufu block | CSC inhib | 697 NFkB inh | Jurkat NFkB inh | Jurkat NFkB conf | Mdm2 MdmX conf | FLuc counter | others
CCN1/C(=C/c2ccc3cc(C)ccc3[n+]2CC)Sc2ccc3sccc3c21 | 100.5* | 130.8* | 86.6* | 49.3 | -13.4 | 92.2* | 64.5* | 87.1* | 16.5
CCN(CC)C(=O)Oc1ccc2ccccc2c1Br | 44.9 | -44.0 | -28.8 | 3.9 | -301.8 | -57.9 | x | x | x | 697 NFkB conf=-253.2
COc1ccc(C2C(O)C(c3c[nH]c4ccccc34)=NN2C(=O)CCl)cc1 (stereo not drawn) | 98.2* | 107.8* | 85.8* | 109.1* | 97.4* | 100.4* | -2.0 | 97.1* | 1.4 | 697 NFkB conf=-153.4
CCOCCCNC(=O)c1ccc2c(c1)N=C(CC)c1cc(Br)ccc1S2 | 66.1* | 88.0* | 40.9 | 69.2 | -251.4 | 78.4* | 54.8* | 59.5* | 113.0* | 697 NFkB conf=14.4
C=CC[n+]1c(/C=C2\C=Cc3cc(C)ccc3N2CC)ccc2ccccc21 | 84.8* | 67.2* | 89.8* | 48.8 | 32.0 | 78.2* | 27.9 | 70.0* | 28.5
N#Cc1c(N2CCCC(O)C2)nc(N)c2c(N)nc3c(c12)CC(=O)N3C12CC3CC(CC(C3)C1)C2 (stereo not drawn) | 89.7* | -232.4 | -23.4 | 72.4 | -28.2 | 84.9* | 48.5 | 69.0* | 43.5*
Cc1ccc(OCC(=O)N2CCCCC2C)c([N+](=O)[O-])n1 (stereo not drawn) | 2.1 | x | 6.8 | -12.6 | -8.9 | 3.9 | x | x | x
Cc1ccc(C(=O)Nc2nc3c(s2)CCCC3)o1 | -108.4 | -10.2 | -103.4 | 22.9 | -196.7 | -154.6 | -87.1 | x | x
CC(OC(=O)c1ccc2c(c1)OCCO2)C(=O)c1ccccc1 (stereo not drawn) | -167.4 | -133.1 | -116.7 | -2.6 | -191.5 | -152.2 | -121.7 | x | x
Clc1ccc(SCCCCn2ccnc2)cc1 | 6.8 | -9.6 | -4.4 | -1.4 | 19.1 | -7.0 | x | x | x
C=C(C(=O)c1ccccc1)C(C(=C)C(=O)c1ccccc1)c1ccc(OC)cc1 | 97.7* | 12.9 | 13.9 | 59.0 | i | 55.6* | -3.4 | 98.7* | 50.4* | 697 NFkB conf=-164.4
Cc1cccc(N=Nc2ccc(O)c3ncccc23)c1 | 73.4* | 73.0* | -2.0 | 99.0* | -78.6 | 89.6* | 39.7 | 89.2* | 22.4
O=C(Nc1nc2ccc(F)cc2s1)c1ccccn1 | 92.5* | 102.4* | 54.4 | -6.3 | -385.0 | 96.0* | -3.8 | 65.2* | 58.2* | 697 NFkB conf=-332.4
CCOC(=O)c1ccc(NC(=O)C2CC3CCC2C3)cc1 (stereo not drawn) | -130.6 | -128.2 | -91.9 | 2.1 | -164.4 | -153.9 | -115.7 | x | x
O=C(NC1CCCCC1)c1ccc(-c2ccccc2F)o1 | -152.5 | x | -67.8 | -9.2 | -163.2 | -163.2 | -122.0 | x | x
CCOC(=O)c1ccc(NC(=O)N2CCc3ccccc32)cc1 | -281.2 | -189.2 | -55.2 | 1.1 | -92.2 | -157.4 | -92.9 | x | x
CN1CCN(c2ccc(NC(=O)c3ccc(-c4ccccc4F)o3)cc2)CC1 | -70.9 | x | -51.2 | x | -125.2 | -170.5 | -87.4 | x | x
CCOc1ccc(Nc2nc(N)nc(CCl)n2)cc1 | 98.1* | 96.0* | 8.7 | -1.6 | -10.8 | 58.6* | 10.2 | 98.0* | 56.5*
CCOC(=O)c1[nH]c2ccccc2c1NC(=O)CN1CCCCC1 | 5.1 | 10.0 | 6.5 | -5.4 | 1.3 | 0.7 | x | x | x
O=C(Nc1ccc(N2CCCCC2)cc1)c1ccccn1 | 80.8* | 113.8* | 64.4* | -3.9 | 20.7 | 66.7* | 68.9* | 83.8* | 27.9
COc1ccc(-c2[nH]ncc2-c2ccc(Cl)cc2)c(O)c1 | 43.9 | 38.9 | 0.1 | 25.9 | -22.3 | 2.5 | x | x | x
CCOC(=O)c1[nH]c(C)c(C(=O)c2cc(F)ccc2F)c1C | 58.7* | 73.9* | 46.3 | 59.9 | 14.0 | 77.1* | 43.2 | 55.9* | 76.5*
CCN(CC(=O)NCc1ccc(F)cc1)C(=O)/C=C/c1ccc(OC)c(S(=O)(=O)NC(C)C)c1 | 55.9* | 63.2* | -4.5 | 56.6 | 5.7 | 50.5* | 46.1 | 55.5* | 61.0*
